Measured values from the supplement of paper PMC11732987, “Enantioselective OTUD7B fragment discovery through chemoproteomics screening and high-throughput optimisation” (Communications Chemistry, 2025).

Key:
Test in all cases: log2 ratio of Biotin-Ahx-Ub-VS probe labelling (fragment/DMSO); higher = less target engagement (more negative = stronger competition), active = hit call of the paper (q ≤ 0.05, log2 ratio ≤ -1)
Conditions in all cases: compound concentration: 200 uM; treatment time: 3 h
[1] = target: USP34 (UniProt Q70CQ2)
Chain of USP34 (Q70CQ2 whole entry, the tested form may be a part): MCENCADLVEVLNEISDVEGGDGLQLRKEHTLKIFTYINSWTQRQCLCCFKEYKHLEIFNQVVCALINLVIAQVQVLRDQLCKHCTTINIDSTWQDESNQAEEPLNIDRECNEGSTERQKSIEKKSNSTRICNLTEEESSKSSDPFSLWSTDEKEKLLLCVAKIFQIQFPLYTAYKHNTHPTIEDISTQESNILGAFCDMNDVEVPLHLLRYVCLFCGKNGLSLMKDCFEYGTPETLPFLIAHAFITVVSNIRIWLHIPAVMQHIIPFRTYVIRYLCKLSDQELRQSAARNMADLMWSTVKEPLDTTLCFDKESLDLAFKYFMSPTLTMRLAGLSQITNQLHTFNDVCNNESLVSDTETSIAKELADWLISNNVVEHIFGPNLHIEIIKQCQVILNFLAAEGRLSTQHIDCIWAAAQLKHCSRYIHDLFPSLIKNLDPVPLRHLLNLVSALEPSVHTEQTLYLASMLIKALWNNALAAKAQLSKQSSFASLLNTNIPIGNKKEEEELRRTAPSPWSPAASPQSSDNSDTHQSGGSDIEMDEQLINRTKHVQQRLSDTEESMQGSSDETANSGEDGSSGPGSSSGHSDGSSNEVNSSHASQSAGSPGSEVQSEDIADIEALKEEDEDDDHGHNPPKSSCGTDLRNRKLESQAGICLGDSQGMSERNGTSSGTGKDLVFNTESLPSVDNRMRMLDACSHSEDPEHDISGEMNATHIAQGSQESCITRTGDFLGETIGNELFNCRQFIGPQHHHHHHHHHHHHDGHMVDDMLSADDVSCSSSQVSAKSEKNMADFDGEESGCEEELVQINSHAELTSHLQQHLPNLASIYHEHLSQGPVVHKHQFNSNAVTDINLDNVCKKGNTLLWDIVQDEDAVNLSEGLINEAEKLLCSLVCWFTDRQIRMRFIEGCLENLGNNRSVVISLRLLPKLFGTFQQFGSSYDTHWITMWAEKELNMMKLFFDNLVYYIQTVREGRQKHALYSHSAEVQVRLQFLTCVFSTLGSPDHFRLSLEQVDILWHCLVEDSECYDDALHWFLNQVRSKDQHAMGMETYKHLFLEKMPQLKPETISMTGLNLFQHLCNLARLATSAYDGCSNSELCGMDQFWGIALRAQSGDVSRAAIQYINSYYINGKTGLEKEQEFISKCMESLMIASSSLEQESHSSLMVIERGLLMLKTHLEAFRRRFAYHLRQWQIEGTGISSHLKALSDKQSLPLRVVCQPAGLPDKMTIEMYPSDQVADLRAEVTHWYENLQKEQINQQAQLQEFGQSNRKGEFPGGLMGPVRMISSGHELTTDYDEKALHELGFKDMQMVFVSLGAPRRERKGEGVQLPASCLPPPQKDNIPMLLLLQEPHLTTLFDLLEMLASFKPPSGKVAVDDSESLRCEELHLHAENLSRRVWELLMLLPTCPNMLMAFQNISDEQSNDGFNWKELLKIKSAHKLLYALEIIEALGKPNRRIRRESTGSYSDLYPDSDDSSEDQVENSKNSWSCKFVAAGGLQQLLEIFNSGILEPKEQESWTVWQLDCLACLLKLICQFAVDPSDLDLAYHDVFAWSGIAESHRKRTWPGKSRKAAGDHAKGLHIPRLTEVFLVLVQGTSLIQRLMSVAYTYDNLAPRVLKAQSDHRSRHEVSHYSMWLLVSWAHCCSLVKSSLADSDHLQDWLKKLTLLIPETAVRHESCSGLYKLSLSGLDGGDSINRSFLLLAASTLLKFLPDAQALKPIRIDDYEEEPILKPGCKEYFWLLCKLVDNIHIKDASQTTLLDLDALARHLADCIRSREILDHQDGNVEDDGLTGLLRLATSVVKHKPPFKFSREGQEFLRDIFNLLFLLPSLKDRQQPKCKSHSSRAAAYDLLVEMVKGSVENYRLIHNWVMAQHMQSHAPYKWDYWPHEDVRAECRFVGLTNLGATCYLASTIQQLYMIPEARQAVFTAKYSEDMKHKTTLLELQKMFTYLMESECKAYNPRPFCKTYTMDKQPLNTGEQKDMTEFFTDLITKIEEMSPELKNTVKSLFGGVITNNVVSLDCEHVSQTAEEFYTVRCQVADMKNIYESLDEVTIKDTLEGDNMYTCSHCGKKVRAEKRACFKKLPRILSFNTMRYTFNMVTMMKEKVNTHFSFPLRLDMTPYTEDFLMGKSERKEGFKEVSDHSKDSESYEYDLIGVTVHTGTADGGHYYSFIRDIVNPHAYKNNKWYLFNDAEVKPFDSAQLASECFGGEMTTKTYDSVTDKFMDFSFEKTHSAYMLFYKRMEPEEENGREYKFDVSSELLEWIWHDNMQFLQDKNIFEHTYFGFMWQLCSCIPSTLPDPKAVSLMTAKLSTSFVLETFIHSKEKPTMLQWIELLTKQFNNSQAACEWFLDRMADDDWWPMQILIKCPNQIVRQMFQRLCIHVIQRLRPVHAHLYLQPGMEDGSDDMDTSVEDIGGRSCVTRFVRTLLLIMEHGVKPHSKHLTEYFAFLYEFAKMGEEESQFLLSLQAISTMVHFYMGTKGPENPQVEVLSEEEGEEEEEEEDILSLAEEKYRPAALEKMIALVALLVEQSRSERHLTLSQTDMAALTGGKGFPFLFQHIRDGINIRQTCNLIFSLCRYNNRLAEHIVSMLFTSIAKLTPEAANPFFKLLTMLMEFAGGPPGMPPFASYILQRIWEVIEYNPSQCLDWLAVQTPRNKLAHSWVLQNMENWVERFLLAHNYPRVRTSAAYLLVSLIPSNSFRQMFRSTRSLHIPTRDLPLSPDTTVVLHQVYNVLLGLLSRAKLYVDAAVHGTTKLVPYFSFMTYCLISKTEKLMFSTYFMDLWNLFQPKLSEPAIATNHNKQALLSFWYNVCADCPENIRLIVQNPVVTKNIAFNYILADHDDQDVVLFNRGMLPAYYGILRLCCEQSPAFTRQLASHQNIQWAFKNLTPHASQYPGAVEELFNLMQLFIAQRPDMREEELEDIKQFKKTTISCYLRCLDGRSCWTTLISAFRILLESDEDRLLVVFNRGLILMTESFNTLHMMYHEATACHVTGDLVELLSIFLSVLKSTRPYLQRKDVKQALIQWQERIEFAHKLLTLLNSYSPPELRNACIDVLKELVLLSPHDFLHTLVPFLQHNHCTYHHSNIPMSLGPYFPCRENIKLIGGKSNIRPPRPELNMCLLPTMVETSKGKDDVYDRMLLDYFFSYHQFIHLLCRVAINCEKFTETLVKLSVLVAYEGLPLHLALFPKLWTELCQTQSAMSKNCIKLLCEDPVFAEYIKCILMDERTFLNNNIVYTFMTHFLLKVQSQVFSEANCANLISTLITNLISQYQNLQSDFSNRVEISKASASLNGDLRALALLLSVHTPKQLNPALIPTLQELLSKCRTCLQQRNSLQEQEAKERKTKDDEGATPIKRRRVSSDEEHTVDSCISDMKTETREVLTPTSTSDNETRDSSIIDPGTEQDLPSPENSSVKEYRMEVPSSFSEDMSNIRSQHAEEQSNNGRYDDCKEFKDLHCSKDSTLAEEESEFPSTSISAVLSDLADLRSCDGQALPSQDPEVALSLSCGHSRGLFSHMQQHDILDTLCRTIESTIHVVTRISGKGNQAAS
Outline: (§1)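 HEK293T lysate (495 µg per sample, in Tris/CHAPS/IGEPAL buffer with protease inhibitors) was treated in triplicate with fragment at 200 µM or with DMSO for 3 h. It was then treated with Biotin-Ahx-Ub-VS (0.5 µM final) for 1 h. Labelled DUBs were NeutrAvidin-enriched, digested with LysC and trypsin, and run by diaPASEF LC-MS/MS. Spectronaut label-free quantities were global-median-normalised. Values are average log2 ratios fragment/DMSO by unpaired t-test, using proteins with ≥2 unique peptides.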

[2] = target: T1, USP36 (UniProt Q9P275)
T1 sequence (whole entry): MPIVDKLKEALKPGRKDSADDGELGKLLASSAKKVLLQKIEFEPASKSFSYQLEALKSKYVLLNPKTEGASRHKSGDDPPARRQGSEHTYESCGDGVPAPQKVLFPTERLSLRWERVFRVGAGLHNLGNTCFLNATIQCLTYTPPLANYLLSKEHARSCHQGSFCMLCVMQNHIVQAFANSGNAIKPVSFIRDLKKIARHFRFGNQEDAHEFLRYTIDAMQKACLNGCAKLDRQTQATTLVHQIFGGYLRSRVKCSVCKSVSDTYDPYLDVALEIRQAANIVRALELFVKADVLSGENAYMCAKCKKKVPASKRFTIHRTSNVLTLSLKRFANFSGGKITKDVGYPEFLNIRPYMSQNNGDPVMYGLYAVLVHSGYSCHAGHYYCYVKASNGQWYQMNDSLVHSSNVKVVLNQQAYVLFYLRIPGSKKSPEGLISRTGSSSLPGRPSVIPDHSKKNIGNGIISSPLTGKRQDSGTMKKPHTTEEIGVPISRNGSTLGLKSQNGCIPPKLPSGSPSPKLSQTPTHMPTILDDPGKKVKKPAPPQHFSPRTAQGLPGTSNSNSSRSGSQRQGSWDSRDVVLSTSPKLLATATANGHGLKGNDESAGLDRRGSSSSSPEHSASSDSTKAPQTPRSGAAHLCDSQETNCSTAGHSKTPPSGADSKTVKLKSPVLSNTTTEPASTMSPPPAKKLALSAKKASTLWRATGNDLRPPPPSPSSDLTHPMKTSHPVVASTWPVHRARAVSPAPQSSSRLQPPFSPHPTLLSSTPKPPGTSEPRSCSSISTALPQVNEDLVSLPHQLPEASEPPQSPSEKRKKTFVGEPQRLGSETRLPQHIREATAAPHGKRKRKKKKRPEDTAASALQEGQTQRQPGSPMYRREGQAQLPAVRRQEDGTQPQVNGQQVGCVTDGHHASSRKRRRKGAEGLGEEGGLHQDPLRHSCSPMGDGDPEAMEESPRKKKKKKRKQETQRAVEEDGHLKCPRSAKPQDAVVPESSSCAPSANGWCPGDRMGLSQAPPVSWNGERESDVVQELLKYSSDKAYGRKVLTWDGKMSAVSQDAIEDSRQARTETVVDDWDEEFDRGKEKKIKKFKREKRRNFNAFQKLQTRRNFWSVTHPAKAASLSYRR
Outline: as §1

[3] = target: T2, USP38 (UniProt Q8NB14)
T2 sequence (whole entry): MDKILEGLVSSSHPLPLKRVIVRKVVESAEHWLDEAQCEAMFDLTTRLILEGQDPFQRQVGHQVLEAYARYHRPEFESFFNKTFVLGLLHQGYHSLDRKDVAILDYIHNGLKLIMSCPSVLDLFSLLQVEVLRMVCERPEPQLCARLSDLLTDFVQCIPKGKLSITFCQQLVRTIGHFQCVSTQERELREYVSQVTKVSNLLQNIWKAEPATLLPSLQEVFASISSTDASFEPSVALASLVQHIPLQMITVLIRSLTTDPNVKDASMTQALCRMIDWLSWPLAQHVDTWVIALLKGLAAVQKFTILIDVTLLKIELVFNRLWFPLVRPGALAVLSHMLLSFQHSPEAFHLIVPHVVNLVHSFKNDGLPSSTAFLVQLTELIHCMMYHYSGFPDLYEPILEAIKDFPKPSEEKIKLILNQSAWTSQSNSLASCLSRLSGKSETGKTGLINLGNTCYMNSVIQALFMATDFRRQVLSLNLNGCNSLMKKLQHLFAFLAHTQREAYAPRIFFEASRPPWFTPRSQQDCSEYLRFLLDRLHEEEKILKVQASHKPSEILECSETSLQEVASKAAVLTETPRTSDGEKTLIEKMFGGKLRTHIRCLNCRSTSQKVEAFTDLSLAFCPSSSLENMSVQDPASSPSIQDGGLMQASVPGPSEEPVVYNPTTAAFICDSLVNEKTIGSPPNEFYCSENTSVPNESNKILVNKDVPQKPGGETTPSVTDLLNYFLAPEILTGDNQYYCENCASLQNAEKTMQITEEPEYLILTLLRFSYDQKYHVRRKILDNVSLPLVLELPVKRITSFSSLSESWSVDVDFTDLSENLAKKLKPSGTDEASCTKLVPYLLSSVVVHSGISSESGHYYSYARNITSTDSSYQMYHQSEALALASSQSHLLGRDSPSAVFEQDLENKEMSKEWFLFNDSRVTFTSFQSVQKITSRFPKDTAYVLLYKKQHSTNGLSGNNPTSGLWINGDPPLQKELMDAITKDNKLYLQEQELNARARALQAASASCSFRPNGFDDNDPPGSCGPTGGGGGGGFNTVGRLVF
Outline: as §1

[4] = target: T3, USP39 (UniProt Q53GS9)
T3 sequence (whole entry): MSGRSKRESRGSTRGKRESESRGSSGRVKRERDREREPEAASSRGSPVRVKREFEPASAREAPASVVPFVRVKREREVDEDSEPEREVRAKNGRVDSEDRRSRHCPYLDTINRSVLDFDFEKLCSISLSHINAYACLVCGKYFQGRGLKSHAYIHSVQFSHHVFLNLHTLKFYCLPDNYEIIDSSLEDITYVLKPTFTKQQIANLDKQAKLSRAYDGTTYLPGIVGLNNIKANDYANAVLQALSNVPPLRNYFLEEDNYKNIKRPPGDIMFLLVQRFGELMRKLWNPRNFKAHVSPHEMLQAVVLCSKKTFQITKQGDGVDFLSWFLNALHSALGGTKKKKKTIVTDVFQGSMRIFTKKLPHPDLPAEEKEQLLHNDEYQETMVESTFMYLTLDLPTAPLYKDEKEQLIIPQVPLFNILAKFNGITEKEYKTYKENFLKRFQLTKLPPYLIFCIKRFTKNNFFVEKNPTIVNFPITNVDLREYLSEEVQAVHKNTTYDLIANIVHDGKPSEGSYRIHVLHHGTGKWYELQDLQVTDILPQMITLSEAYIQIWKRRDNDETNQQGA
Outline: as §1

[5] = target: T4, USP4 (UniProt Q13107)
T4 sequence (whole entry): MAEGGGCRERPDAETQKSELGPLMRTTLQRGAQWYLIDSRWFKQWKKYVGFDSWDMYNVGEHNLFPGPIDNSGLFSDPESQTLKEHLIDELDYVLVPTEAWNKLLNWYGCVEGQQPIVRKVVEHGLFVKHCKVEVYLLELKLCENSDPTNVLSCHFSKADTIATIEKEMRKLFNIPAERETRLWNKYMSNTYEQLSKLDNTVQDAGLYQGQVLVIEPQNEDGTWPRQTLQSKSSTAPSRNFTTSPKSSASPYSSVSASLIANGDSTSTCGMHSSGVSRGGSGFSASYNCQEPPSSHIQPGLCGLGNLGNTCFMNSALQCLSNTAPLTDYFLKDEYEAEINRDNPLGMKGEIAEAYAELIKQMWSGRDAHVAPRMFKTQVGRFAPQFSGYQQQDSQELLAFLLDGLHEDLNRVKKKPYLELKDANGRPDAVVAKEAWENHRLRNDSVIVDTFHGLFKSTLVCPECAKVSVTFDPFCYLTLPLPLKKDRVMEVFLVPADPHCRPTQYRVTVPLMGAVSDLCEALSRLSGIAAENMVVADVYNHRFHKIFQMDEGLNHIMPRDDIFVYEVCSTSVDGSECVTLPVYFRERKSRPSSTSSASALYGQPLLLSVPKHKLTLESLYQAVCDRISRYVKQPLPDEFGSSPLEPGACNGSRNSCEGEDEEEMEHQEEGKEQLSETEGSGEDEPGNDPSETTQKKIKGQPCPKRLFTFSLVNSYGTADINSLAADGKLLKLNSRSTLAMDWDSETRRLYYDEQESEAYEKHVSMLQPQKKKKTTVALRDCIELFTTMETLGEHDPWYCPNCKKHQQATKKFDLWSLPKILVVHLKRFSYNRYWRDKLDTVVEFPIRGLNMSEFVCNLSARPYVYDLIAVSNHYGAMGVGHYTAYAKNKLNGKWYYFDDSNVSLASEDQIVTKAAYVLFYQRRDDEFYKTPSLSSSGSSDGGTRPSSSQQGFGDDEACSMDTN
Outline: as §1

Measured: log2 ratio of Biotin-Ahx-Ub-VS probe labelling

O=C(CCl)N1CCOCCC1c1ccccc1 (stereo not given)
inactive: [1] 0.169 | [2] 0.192 | [3] 0.104 | [4] 0.0858 | [5] -0.196
